Measurements from PubChem BioAssay (NCATS).
Results filed as inconclusive are left out. Active and inactive are the calls of the source. Calls come from the whole dose curve; as a rule, active = well fitted curve in the direction sought with a large enough effect; inconclusive = small, poorly fitted or top-dose-only effect, or another doubt; inactive = no such curve, though single readings can be large; an effect the other way counts as inactive or inconclusive.

Assays:
[1] = biological target: DNA repair nuclease/redox regulator APEX1 (Homo sapiens) (UniProt P27695); assay: qHTS Validation Assay for Inhibitors of the Human Apurinic/apyrimidinic Endonuclease 1 (APE1) (AID 1705;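 note: TAMRA fluorescence gain over two minutes as APE1 cuts a quenched THF abasic duplex; series mostly up to about 57 µM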)
In short: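 Read-out: TAMRA fluorescence (525 nm ex, 598 nm em) from cleavage of a quenched THF abasic-site duplex, 50 nM final; activity taken as intensity change between third and first of three reads 60 s apart.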

[2] = Counterscreen for APE1 Inhibitors: Fluorescent Dye Displacement Validation Assay (AID 1707)
In short: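 Assay buffer: Tris-HCl pH7.5 with 50mM NaCl, 2 mM MgCl2, 0.01% Tween-20. Dye 250 nM, duplex 50 nM final. Readout: decrease in ThO endpoint fluorescence, 480 nm excitation, 540 nm emission.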

[3] = biological target: Endonuclease 4 (Escherichia coli (strain K12)) (UniProt P0A6C1); assay: Counterscreen for APE1 Inhibitors: qHTS Validation Assay for Inhibitors of Endonuclease IV (AID 1708)
In short: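 2 nM enzyme was preincubated with compounds for 15 min at room temperature in 50 mM Tris-HCl pH 7.5, 50 mM NaCl, 2 mM MgCl2, 1 mM DTT, 0.01% Tween-20. 50 nM THF-abasic TAMRA/BHQ-2 duplex substrate started the reaction.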

[4] = qHTS for differential inhibitors of proliferation of Plasmodium falciparum line 7G8 (AID 1815);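 note: parasite growth measured after three days of incubation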; note: potency is the fitted concentration of half-maximal effect
[5] = qHTS for differential inhibitors of proliferation of Plasmodium falciparum line GB4 (AID 1816); details: Potency: Plasmodium falciparum GB4 proliferation inhibition;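 note: parasite growth measured after 72 h incubation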; note: potency is the fitted concentration of half-maximal effect
[6] = qHTS for differential inhibitors of proliferation of Plasmodium falciparum line 3D7 (AID 1876); note: potency is the fitted concentration of half-maximal effect
[7] = qHTS for differential inhibitors of proliferation of Plasmodium falciparum line D10 (AID 1877);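 note: parasites grown with compound for 72 h before DNA staining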; note: potency is the fitted concentration of half-maximal effect
[8] = qHTS for differential inhibitors of proliferation of Plasmodium falciparum line Dd2 (AID 1882); details: Potency: Plasmodium falciparum Dd2 proliferation inhibition; note: nearly all actives have a fitted effect of over 65% in size; note: potency is the fitted concentration of half-maximal effect
In short: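 SYBR Green I DNA fluorescence read-out, ex 485/em 535 nm. Signals were normalized to 0.29 uM artemisinin and DMSO wells, then corrected using vehicle-only plates flanking each stack. Parasite growth ran 72 h in erythrocytes before lysis.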

[9] = qHTS for differential inhibitors of proliferation of Plasmodium falciparum line W2 (AID 1883); details: Potency: Plasmodium falciparum W2 proliferation inhibition;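 note: parasites grown with compound for 72 h before lysis and staining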; note: potency is the fitted concentration of half-maximal effect

Measured: Potency

Sequence of DNA repair nuclease/redox regulator APEX1 (Homo sapiens) (P27695 whole entry, looked up): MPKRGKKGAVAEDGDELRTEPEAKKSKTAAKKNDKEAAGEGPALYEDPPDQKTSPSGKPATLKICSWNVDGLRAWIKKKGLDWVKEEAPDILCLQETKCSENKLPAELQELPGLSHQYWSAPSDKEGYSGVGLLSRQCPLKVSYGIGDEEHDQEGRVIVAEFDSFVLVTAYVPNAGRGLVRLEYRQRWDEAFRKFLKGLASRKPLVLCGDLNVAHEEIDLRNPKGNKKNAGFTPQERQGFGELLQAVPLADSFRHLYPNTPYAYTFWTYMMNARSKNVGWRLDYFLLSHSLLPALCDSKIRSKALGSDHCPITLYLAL

NS(=O)(=O)c1cc2c(cc1Cl)NC(C1CC3C=CC1C3)NS2(=O)=O (configuration not stated)
inactive: all assays above

Cc1nnc(SCC2=C(C(=O)O)N3C(=O)[C@@H](NC(=O)Cn4cnnn4)[C@H]3SC2)s1
inactive: [1] | [3] | [6] | [7] | [8]

COc1ccc([C@@H]2Sc3ccccc3N(CCN(C)C)C(=O)[C@@H]2OC(C)=O)cc1
inactive: [1] | [3] | [7]
active: [9] 7.08 µM

C[n+]1cc2c3c(ccc2c2ccc4cc5c(cc4c21)OCO5)OCO3
active: [4] 4.47 µM | [5] 2.82 µM | [6] 2.82 µM | [7] 3.55 µM | [8] 6.31 µM | [9] 2.51 µM
inactive: [1]

Cc1nc2c([nH]1)c(=O)n(C)c(=O)n2Cc1ccco1
not listed: [3]
inactive: all other assays above

CCn1cc(C(=O)O)c(=O)c2cc3c(cc21)OCO3
inactive: [3] | [7] | [8]

C[C@H](CS)C(=O)N1CCC[C@H]1C(=O)O
not listed: [3] | [8]
inactive: all other assays above

CCC(=O)c1ccc2c(c1)N(CCCN(C)C)c1ccccc1S2
inactive: [1]
active: [4] 8.91 µM | [5] 11.2 µM | [6] 10 µM | [7] 17.8 µM | [9] 5.01 µM

COCCCC/C(=N\OCCN)c1ccc(C(F)(F)F)cc1
active: [4] 10 µM | [5] 5.62 µM | [9] 2.24 µM
inactive: [1] | [3]

CN(C)C/C=C(/c1ccc(Br)cc1)c1cccnc1
active: [4] 7.08 µM | [5] 12.6 µM | [6] 10 µM | [7] 11.2 µM | [9] 7.08 µM
inactive: [1] | [3]

CCN(Cc1ccncc1)C(=O)C(CO)c1ccccc1 (configuration not stated)
not listed: [3]
inactive: all other assays above

O=C(O)CP(=O)(O)O
inactive: [1] | [2] | [4] | [7] | [8]

O=C1CC2(CCCC2)CC(=O)N1CCCCN1CCN(c2ncccn2)CC1
inactive: [1] | [3] | [8]

NC(N)=N/N=C/c1c(Cl)cccc1Cl
inactive: [1] | [3]

CCCNC(C)C(=O)Nc1ccccc1C (configuration not stated)
not listed: [2] | [5] | [9]
inactive: all other assays above

CC(=O)OCC1=C(C(=O)O)N2C(=O)[C@@H](NC(=O)Cc3cccs3)[C@H]2SC1
not listed: [2] | [4]
inactive: all other assays above

C(=C\c1ccccc1)/CN1CCN(C(c2ccccc2)c2ccccc2)CC1
active: [4] 3.98 µM | [5] 8.91 µM | [8] 11.2 µM
inactive: [1] | [2]

Brc1c(NC2=NCCN2)ccc2nccnc12
inactive: [1] | [2] | [7] | [8]

CNCCCN1c2ccccc2CCc2ccccc21
inactive: [1] | [3]

CN(C)C(=O)Oc1ccc[n+](C)c1
not listed: [2] | [3]
inactive: all other assays above

CSc1ccc(C(=O)c2[nH]c(=O)[nH]c2C)cc1
not listed: [2] | [6]
inactive: all other assays above

CCOC(=O)c1cnc2c(cnn2CC)c1NN=C(C)C
inactive: [1] | [7] | [8]

OCCN1CCN(CC/C=C2/c3ccccc3Sc3ccc(C(F)(F)F)cc32)CC1
inactive: [1] | [2]
active: [4] 2.51 µM | [5] 2.24 µM | [6] 2.51 µM | [7] 12.6 µM | [8] 7.94 µM | [9] 1.58 µM

Nc1nc(N)c2nc(-c3ccccc3)c(N)nc2n1
active: [5] 0.891 µM | [6] 2 µM | [7] 2.51 µM | [9] 15.8 µM
inactive: [8]

COC(=O)[C@H]1[C@H]2C[C@@H]3c4[nH]c5cc(OC)ccc5c4CCN3C[C@H]2C[C@@H](OC(=O)c2cc(OC)c(OC)c(OC)c2)[C@@H]1OC
active: [4] 0.282 µM | [5] 2 µM | [6] 1.78 µM | [7] 2.82 µM | [8] 2.24 µM | [9] 0.891 µM
inactive: [1] | [2]
